The whole screen tested about 59,000 compounds, of which about 60 (0.1%) were called active. No rule for the calls is given here. The entries come from a sample that favours actives as a whole.
Test: qHTS Assay for Spectroscopic Profiling in A488 Spectral Region
Settings: compound autofluorescence; max dye equivalency: Compound Type: qHTS ECL - SigmaAldrich, stronger effect = higher value unless noted; outcome: dye equivalency, Compound Type: qHTS ECL - MLSMR unless noted
Excerpt: NIH Molecular Libraries Screening Centers Network [MLSCN]
NIH Chemical Genomics Center [NCGC]
Occasionally, the artifactual effect may originate from the compounds own spectral or other biophysical properties which generally tend to track its assay concentration. Pre-screening/profiling the library with respect to the compounds spectral properties should help one exclude false positives early on. While the most informative fluorescent profiling data set is obtained by performing a full excitation and emission scan of each well by using a monochromator-based plate reader, such an approach is practical only on a very limited scale as scanning each well requires long time. An alternative approach, applied here, is to perform plate reader scans using selected excitation and emission wavelength pairs to generate a multidimensional relational database that correlates compound concentration and the respective relative fluorescence intensity at a given wavelength set. A standard curve of Alexa 488 (A488) present on each plate as six-point concentration series, was used to compute a normalized fluorescence response, termed dye-equivalent concentration, for each compound at each concentration.
NCGC Assay Protocol Summary:
100 mM Tris buffer, pH 8.0
The wells in columns 1 through 4 of a Kalypsys polypropylene 1536-well compound plate were filled with standard solutions of fluorophore corresponding to the spectral region of interest. Solutions of A488 were placed in the following wells: Y1, Z1: 3 mM, Y2, Z2: 300 uM, Y3, Z3: 30 uM, Y4, Z4: zero (DMSO), AA1, AB1: 3 uM, AA2, AB2: 900 nM, AA3, AB3: 300 nM, AA4, AB4: zero (DMSO).
Six uL of buffer were dispensed to 1536-well Greiner black plates. Compounds and dye standards (23 nL) were transferred via Kalypsys PinTool. The plates were incubated for 15 min at room temperature, and then read on ViewLux (Perkin-Elmer) High-throughput CCD imager using 480 nm and 540 nm excitation and emission filter set.
Keywords: NIH Roadmap, MLSCN, MLI, MLSMR, qHTS, NCGC, A488, A-488, Fluorescent Profiling.

outcome, inactive:
CC(=O)c1sc2nc(SCC(=O)N3CCCCC3)[nH]c(=O)c2c1C inactive [dye equivalency, Compound Type: qHTS ECL - DPISMR]
O=C(CSc1nnc(-c2ccncc2)n1C1CCCCC1)Nc1ccccc1
CCOC(=O)N1CCN(C(=O)c2ccc3nc4cc(Cl)ccc4c(=O)n3c2)CC1
COc1ccc(CCN2C(=O)c3[nH]nc(-c4ccccc4O)c3C2c2ccc(C)cc2)cc1OC (stereo unspecified) inactive [dye equivalency, Compound Type: qHTS ECL - DPISMR]
COc1ccc(OC)c2c(N)c(C#N)c(C(F)(F)C(F)(F)F)nc12
CCC(=O)Nc1ccc(C(=O)Nc2ccc3c(c2)C(=O)N(CC2CCCO2)C3=O)cc1 (stereo unspecified) inactive [dye equivalency, Compound Type: qHTS ECL - DPISMR]
Cc1nc2cnc(Nc3ccccc3)nc2n(Cc2ccc(F)cc2)c1=O inactive [dye equivalency, Compound Type: qHTS ECL - Pharmacopeia]
Cn1c(CC(=O)Nc2ccccc2)nnc1SCC(=O)c1ccccc1 inactive [dye equivalency, Compound Type: qHTS ECL - DPISMR]
COc1ccc(NC(=O)N2CC3(CCN(C(C)=O)CC3)C2)cc1 inactive [dye equivalency, Compound Type: qHTS ECL - Pharmacopeia]
O=C(Nc1ccccc1)N(Cc1cccnc1)Cc1ccco1 inactive [dye equivalency, Compound Type: qHTS ECL - DPISMR]
Cc1ccc(Oc2nc3ccccc3n3c(C)nnc23)cc1 inactive [dye equivalency, Compound Type: qHTS ECL - DPISMR]
CN(Cc1ccco1)c1cc(-c2ccccc2C(F)(F)F)ncn1 inactive [dye equivalency, Compound Type: qHTS ECL - Pharmacopeia]
COCCn1c(=O)c(-c2ccccc2)nc2cnc(N3CCOCC3)nc21 inactive [dye equivalency, Compound Type: qHTS ECL - Pharmacopeia]
Cc1ccc(C(=O)NC2CC(C)(C)NC(C)(C)C2)c(C)c1
CCOC(=O)Nc1ccccc1N1C(=O)c2ccccc2C1=O
CCNC(=O)CCc1nc(-c2ccc(C(C)(C)C)cc2)no1 inactive [dye equivalency, Compound Type: qHTS ECL - DPISMR]
CC(C)NC(=O)N1CCC2(CC1)CCN(C(=O)c1cccn1C)CC2 inactive [dye equivalency, Compound Type: qHTS ECL - Pharmacopeia]
CCOc1ccccc1NC(=O)Nc1cc(OC)ccc1OC inactive [dye equivalency, Compound Type: qHTS ECL - DPISMR]
COc1ccc(C2/C(=C(/O)c3ccc(OC(C)C)cc3)C(=O)C(=O)N2CCCN2CCOCC2)cc1 (stereo unspecified)
Cc1ccc(-c2nnc(SC(C)C#N)n2N)cc1 (stereo unspecified)
Cn1c(=O)c(CCc2ccccc2)nc2cnc(Nc3ccccc3)nc21 inactive [dye equivalency, Compound Type: qHTS ECL - Pharmacopeia]
CCON=C1C(C)(C)C(C)(C)C(C)(C)C1(C)C inactive [dye equivalency, Compound Type: qHTS ECL - NCI]
Cc1ccccc1C(OCC(O)CN1CCCCC1CCO)c1ccccc1 (stereo unspecified)
FC(F)(F)c1cccc(Nc2ncnc3ccccc23)c1 inactive [dye equivalency, Compound Type: qHTS ECL - DPISMR]
COc1ccccc1CNc1cc(-c2ccccc2CN(C)C)ncn1 inactive [dye equivalency, Compound Type: qHTS ECL - Pharmacopeia]
O=C(O)C1CCCCC1C(=O)Nc1ccc(Cl)cc1 (stereo unspecified) inactive [dye equivalency, Compound Type: qHTS ECL - DPISMR]
c1n[nH]c(NCc2ccc3c(c2)OCO3)n1
COc1ccc2oc(C)c(NC(C)=O)c2c1
CCCCOc1ccc(NC(=O)CSCC(=O)OCC)cc1
N#Cc1ccc(CN2CCCC3(CCN(C(=O)c4ccco4)CC3)C2)cc1 inactive [dye equivalency, Compound Type: qHTS ECL - Pharmacopeia]
O=c1c(-c2ccc(F)cc2)nc2cncnc2n1-c1ccccc1 inactive [dye equivalency, Compound Type: qHTS ECL - Pharmacopeia]
Cc1noc(C)c1S(=O)(=O)Nc1ccc(C(=O)O)cc1 inactive [dye equivalency, Compound Type: qHTS ECL - DPISMR]
COCCn1c(=O)c(CCc2ccccc2)nc2cnc(N3CCNCC3)nc21 inactive [dye equivalency, Compound Type: qHTS ECL - Pharmacopeia]
CCCc1nc2ccccc2c(=O)n1/N=C/c1ccc(O)c(O)c1 inactive [dye equivalency, Compound Type: qHTS ECL - DPISMR]
Cn1c(=O)[nH]c(=O)c2c1nc(NCCCn1ccnc1)n2Cc1cccc(Br)c1 inactive [dye equivalency, Compound Type: qHTS ECL - DPISMR]
CC1CN(C2CCN(C(=O)COc3ccccc3)CC2)CC(C)O1 (stereo unspecified)
Oc1c(Br)cc(CN(Cc2cc(Br)c(O)c(Br)c2)C2CCCCC2)cc1Br inactive [dye equivalency, Compound Type: qHTS ECL - NCI]
CC1(C)CC(=O)C2=C(C1)NCN(CCCN1CCOCC1)C2 inactive [dye equivalency, Compound Type: qHTS ECL - DPISMR]
CC[C@@H]1Cc2cc(O)ccc2C2=C1c1ccc(O)cc1C[C@H]2CC inactive [dye equivalency, Compound Type: qHTS ECL - SigmaAldrich]
CCNc1ncc2nc(CCc3ccccc3)c(=O)n(-c3ccc(OC)cc3)c2n1 inactive [dye equivalency, Compound Type: qHTS ECL - Pharmacopeia]
Cn1cccc1C(=O)N1CCC2(CC1)CN(c1cccc(-c3ccccc3)c1)C2 inactive [dye equivalency, Compound Type: qHTS ECL - Pharmacopeia]
